Laboratory results from PubChem BioAssay AID720504 (National Center for Advancing Translational Sciences (NCATS), 2013).
The whole screen tested about 360,000 compounds, of which about 10,000 (2.8%) were called active. About 4% were inconclusive and are not listed. The sample as a whole holds a higher share of actives than the screen did. A number with no mark means an inactive call. The call rests on the fitted dose curve; in most records, active means well fitted inhibition curve with a large enough effect; inconclusive means small, poorly fitted or top-dose-only effect; inactive means flat fitted curve, though single readings scatter.

The compounds below were run against Serine/threonine-protein kinase PLK1 (Homo sapiens) (UniProt P53350) (assay: qHTS for Inhibitors of PLK1-PDB (polo-like kinase 1 - polo-box domain): Primary Screen). Details: Plk1 PBD binding of FITC phosphopeptide, fluorescence polarization.
Further: nearly all actives have a fitted effect of over 65% in size.
On the % scale 0 is the no-effect control and ±100 the full control effect; potency means the concentration at half of the fitted maximal effect.
Wherever max response, negative = inhibition is given: series mostly up to about 57 µM.

Chain of Serine/threonine-protein kinase PLK1 (Homo sapiens) (P53350 whole entry, looked up, the tested form may be a part): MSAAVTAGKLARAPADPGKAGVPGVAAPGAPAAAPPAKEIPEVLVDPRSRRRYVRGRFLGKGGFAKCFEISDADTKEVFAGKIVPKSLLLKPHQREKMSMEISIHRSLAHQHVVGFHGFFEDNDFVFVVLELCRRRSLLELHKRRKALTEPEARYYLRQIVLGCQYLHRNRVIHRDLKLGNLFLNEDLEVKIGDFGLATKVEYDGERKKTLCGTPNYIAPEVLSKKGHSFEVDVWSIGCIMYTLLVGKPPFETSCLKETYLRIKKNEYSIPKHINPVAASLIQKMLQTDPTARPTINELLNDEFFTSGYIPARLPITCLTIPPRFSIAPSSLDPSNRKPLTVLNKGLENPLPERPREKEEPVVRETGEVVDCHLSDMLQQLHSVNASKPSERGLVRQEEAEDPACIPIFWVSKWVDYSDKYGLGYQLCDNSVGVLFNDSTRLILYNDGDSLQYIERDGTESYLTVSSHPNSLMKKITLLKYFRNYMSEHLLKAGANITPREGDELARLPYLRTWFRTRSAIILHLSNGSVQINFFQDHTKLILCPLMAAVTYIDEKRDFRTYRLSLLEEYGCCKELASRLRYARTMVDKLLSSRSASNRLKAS

SMILES | max response, negative = inhibition [%] | Potency
CC1CCC(NC(=O)CN(C)S(=O)(=O)c2ccc3c(c2)c(=O)n(C)c(=O)n3C)CC1 (stereo unspecified) | – | 18.9 µM (active)
CC(C(=O)O)N1C(=O)c2cccc3cccc1c23 (stereo unspecified) | -10.8 | –
CCN(CC)S(=O)(=O)c1ccc(N(C)Cc2cccc(OC)c2OC)nc1 | -1.33 | –
CCN(CC)CCn1cnc2c1c(=O)[nH]c(=O)n2Cc1ccccc1 | -4.34 | –
COc1ccc(C=C2CCC3C(CCCC34OCCO4)C2=O)cc1 (stereo unspecified) | -14.1 | –
CCCC(=O)N1CCC1(C)C(=O)NCc1ccc(SC)cc1 (stereo unspecified) | 4.65 | –
COc1cccc(-c2cnc(C(O)c3ccccc3OC)[nH]2)c1 (stereo unspecified) | -12.1 | –
COc1ccccc1CNC(=O)c1cc(-c2cc(F)ccc2OC)n[nH]1 | -1.03 | –
CC(CNC(=O)c1ccc(Br)o1)NC(=O)c1ccc(Br)o1 (stereo unspecified) | – | 2.99 µM (active)
Cc1[nH]c2ccccc2c1C(=O)CN1CCCC(C)C1 (stereo unspecified) | -2.14 | –
O=C(CC1SC(=Nc2ccccc2)N(Cc2ccccn2)C1=O)Nc1cccc(Cl)c1 (stereo unspecified) | – | 29.9 µM (active)
CC(C)(C)C1CCC(=O)N2CCC[C@]2(c2ccccc2)C1 (stereo partly specified) | -8.62 | –
CC1(C(=O)NCc2ccco2)Cc2c(-c3ccc4c(c3)OCO4)ccnc2O1 (stereo unspecified) | -5.07 | –
CC(=O)Nc1cc(-c2ccc(N3CCN(C)CC3)cc2)cn2c(-c3cccc(C(=O)N(C)C)c3)cnc12 | -2.75 | –
CCCCNC(=O)c1nc(C2CCN(S(=O)(=O)c3ccc(F)c(F)c3)CC2)oc1-c1cccc(C(F)(F)F)c1 | -2.64 | –
CC1(C(=O)NS(=O)(=O)c2ccccc2)CCN1C(=O)C/C=C/c1ccccc1 (stereo unspecified) | -21.1 | –
CC1Cc2ccccc2N1C(=O)CSc1nnc(C2CC2)n1C (stereo unspecified) | – | 21.2 µM (active)
CCc1ccccc1NC(=O)CSc1nnc([C@@H](NC(=O)OC(C)(C)C)C(C)CC)o1 (stereo partly specified) | -15.7 | –
Cc1nc2ccccc2c(=O)n1CCCn1ccnc1 | – | 21.2 µM (active)
O=C(C[C@H]1C[C@H]2c3cc(NS(=O)(=O)c4ccc(F)cc4)ccc3O[C@H]2[C@H](CO)O1)NCc1cc(F)ccc1F | -5.98 | –
CCN(CCN(C)C)C(=O)c1ccc2nc(C)c(N(C)C(=O)CCc3ccccc3)n2c1 | 2.39 | –
CCc1ccc([C@@H]2CC(=O)[C@@H]3CN(S(=O)(=O)c4ccc(C)cc4)[C@H](c4ccc(Cl)cc4)C[C@@H]3N2S(=O)(=O)c2ccc(C)cc2)cc1 | 3.16 | –
COc1ccc(Br)c(Cn2c(C)c(C(=O)NCc3cccs3)sc2=O)c1 | 8.23 | –
CC(=NNC(N)=O)C1CC2CCC1CC2 (stereo unspecified) | -7.72 | –
O=C(Nc1ccccc1)c1ccccc1Br | -3.61 | –
Cn1cc(C2OC(=O)c3ccccc32)c2ccccc21 (stereo unspecified) | -13.8 | –
